Screening data (PubChem BioAssay)
Pyk2 oligo antag – blocks oligomerization of human Pyk2 in cells; Q293 cells, Pyk2 FERM NanoBiT luminescence; hits give low values; z-score (the deposit names both 25 µM and 10 µM); actives 0.83% (n = 99,000);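 active = Z-score of -3 or lower, scaled per plate to the spread of control and sample wells; inactive = z-score above -3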;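 note: negative z-score means lost luminescence so less FERM oligomerization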
hDAT+cocaine – changed human dopamine transporter uptake under cocaine IC80; Q01959; LLC-PK1 hDAT cells, [14C]-dopamine uptake with cocaine IC80; actives deviate in either direction; B-score at 10 µM; actives 1.3% (n = 110,000); AID 449768;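 active = Z score or B-score, a plate-position-corrected score, falls beyond the plate's 99.7% confidence bounds, in either direction; inactive = both scores lie inside the 99.7% bounds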;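 note: scored against the spread of the other compound wells on the same plate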
CD11b adhes enh – enhancers of human CD11b/CD18 binding to fibrinogen; K562 CD11b/CD18 adhesion to fibrinogen, ATPlite luminescence; activation, % at 10 µM; actives 0.07% (n = 93,000); AID 1499;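 active = 10 µM primary screen giving 50% or more activity, confirmed by 40% or more on retest at that dose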
CD11b adhes inh – CD11b/CD18-fibrinogen binding inhibition; P05107+P11215; K562 CD11b/CD18 adhesion to fibrinogen, ATPlite luminescence; Mn2+ added to activate the integrin; inhibition, % at 10 µM; actives 0.54% (n = 93,000);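 active = primary inhibition of 50% or more at 10 µM, then 40% or more on retest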
FAK blocker – FAK (human) kinase inhibition. inhibition, %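 (tested at 7 µM)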. actives 0.84% (n = 97,000). Q05397. AID 727. biochemical FAK kinase activity assay; in the data active = inhibition above about 19%;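 note: 0% = DMSO and 100% = reference compound high control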
D1 allo mod – allosterically modulates the human D1 dopamine receptor. HEK293 D1, CRE-luciferase, dopamine EC30 potentiation; actives deviate in either direction. actives 5.9% (n = 58,000). B-score at 10 µM. P21728;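 active = luminescence count or its row- and column-corrected plate score outside the 99.7% band of the plate's sample wells, on either side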
Target sequence (P21728 whole entry, looked up): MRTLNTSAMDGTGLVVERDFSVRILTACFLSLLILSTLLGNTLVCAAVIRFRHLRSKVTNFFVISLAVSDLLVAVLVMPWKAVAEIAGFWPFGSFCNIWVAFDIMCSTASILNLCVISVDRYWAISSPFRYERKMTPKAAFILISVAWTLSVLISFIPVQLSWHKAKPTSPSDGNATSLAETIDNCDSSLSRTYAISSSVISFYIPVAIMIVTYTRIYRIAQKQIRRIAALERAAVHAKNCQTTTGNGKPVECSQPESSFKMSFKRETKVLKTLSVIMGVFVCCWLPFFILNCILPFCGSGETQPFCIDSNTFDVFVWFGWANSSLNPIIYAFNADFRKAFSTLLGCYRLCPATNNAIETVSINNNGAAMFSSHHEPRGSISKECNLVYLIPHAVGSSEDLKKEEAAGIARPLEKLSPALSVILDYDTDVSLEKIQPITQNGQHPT
D1 mod confirm – D1 receptor (human) allosteric modulation, confirmed; shares compounds with D1 allo mod; HEK293 D1 CRE-luciferase, dopamine EC30 potentiation; hits give high values; luminescence at 10 µM; actives 88% (n = 2,200); AID 642;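 active = luminescence in either of two replicates above the same-plate mean plus 3 SD of the low-dose dopamine control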
D1 no dopamine – secondary test of D1 modulators: activity without dopamine | actives 0.8% (n = 1,900) | HEK293 D1 CRE-luciferase, luminescence, no dopamine; hits give high values | luminescence at 10 µM | shares compounds with D1 allo mod | AID 646; in the data active = luminescence above about 3900
Isoprot counter – isoproterenol response counter-screen activity for D1 modulators | shares compounds with D1 allo mod | HEK293 D1 CRE-luciferase, isoproterenol EC30 counter-screen | calls only at 10 µM | actives 63% (n = 2,200);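 active = luminescence in either replicate above plate mean of wells with a partly effective reference agonist dose plus 3 SD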;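 note: isoproterenol raises cAMP through native beta-adrenoceptor Gs so signal bypasses D1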
Active calls of the source: *. Only a selection was taken, and hits are over-represented in it overall.

Screening N#Cc1nc(-c2cccs2)oc1NCCc1ccccc1 returned Pyk2 oligo antag -0.22, hDAT+cocaine -0.76, CD11b adhes enh -2, CD11b adhes inh 13, FAK blocker 3, D1 allo mod 12*, D1 mod confirm 14100*, D1 no dopamine 1620 and Isoprot counter active.
`Cn1c(=O)[nH]c(=O)c2c1nc(N1CCCCCC1)n2Cc1cccc2ccccc12` gave Pyk2 oligo antag -1.8, hDAT+cocaine -0.29, CD11b adhes enh 0, CD11b adhes inh -4 and FAK blocker -1.
`O=C(O)c1nc(N2CCCC2)ncc1Cl` gave Pyk2 oligo antag 0.31, hDAT+cocaine 0.061, CD11b adhes enh 3, CD11b adhes inh 2 and FAK blocker 1.
`CC(=O)Nc1cc(C(=O)N2CCOCC2)ccc1S(=O)(=O)c1ccc(C)cc1` gave Pyk2 oligo antag -0.07, hDAT+cocaine 2.2, FAK blocker -2, D1 allo mod 5.6*, D1 mod confirm 5968, D1 no dopamine 1596 and Isoprot counter inactive.
`CCCN1Cc2cccc(C(=O)NCc3ccc4c(c3)OCO4)c2C1=O` gave Pyk2 oligo antag -0.39, hDAT+cocaine -0.055, CD11b adhes enh -4, CD11b adhes inh -11, D1 allo mod 12*, D1 mod confirm 15396*, D1 no dopamine 1860 and Isoprot counter active.
`COC(=O)c1ccc(OC)c(CSc2nnc(COc3ccc(OC)cc3)o2)c1` gave Pyk2 oligo antag -1.8, hDAT+cocaine -0.011, CD11b adhes enh 6, CD11b adhes inh 6, D1 allo mod 6.4*, D1 mod confirm 5284, D1 no dopamine 1456 and Isoprot counter inactive.
For CN1C(=O)CC(N2CCN(c3ccc(Cl)c(Cl)c3)CC2)C1=O (configuration not stated) the results were Pyk2 oligo antag 0.05, hDAT+cocaine -0.64, CD11b adhes enh 1, CD11b adhes inh -12 and FAK blocker -1.
For Cc1ccc(C(=O)OCC(=O)Nc2ccccc2)cc1NC(=O)c1ccco1 the results were Pyk2 oligo antag 0.09, hDAT+cocaine 0.36, CD11b adhes enh 78, CD11b adhes inh -6, FAK blocker 1, D1 allo mod 4.4*, D1 mod confirm 6808, D1 no dopamine 1724 and Isoprot counter inactive.
`c1ccc(-c2nc(NC3CC3)nc(-n3ccnc3)n2)cc1` gave Pyk2 oligo antag 2, hDAT+cocaine -0.62, CD11b adhes enh -3, CD11b adhes inh -7, FAK blocker 3, D1 allo mod 11*, D1 mod confirm 26636*, D1 no dopamine 1696 and Isoprot counter active.
O=C(CCCn1c(=O)c2ccccc2n(Cc2ccccc2)c1=O)NCc1ccco1 was read as Pyk2 oligo antag 0.44, hDAT+cocaine 0.39, CD11b adhes enh 2, CD11b adhes inh -21, FAK blocker 2, D1 allo mod 3*, D1 mod confirm 8576*, D1 no dopamine 1680 and Isoprot counter active.
CCN(CC)CCCNC(=O)c1cc2c(-c3ccc(Cl)cc3)nn(C)c2s1 was read as hDAT+cocaine 0.24, CD11b adhes enh 8, CD11b adhes inh 5, FAK blocker 1 and D1 allo mod -1.8.
For c1ccc(CN2CCN(c3nc(-c4ccccc4)nc(-n4ccnc4)n3)CC2)cc1 the results were Pyk2 oligo antag -0.62, hDAT+cocaine 0.65, CD11b adhes enh 0, CD11b adhes inh 6, FAK blocker 1 and D1 allo mod -0.53.
CCCCCn1c(SC(C)C(C)=O)nc2c1c(=O)[nH]c(=O)n2C (configuration not stated) was read as hDAT+cocaine 1, CD11b adhes enh -3, CD11b adhes inh -17, FAK blocker 3, D1 allo mod 8*, D1 mod confirm 20968*, D1 no dopamine 1796 and Isoprot counter active.
`O=C(c1cccs1)c1coc2ccc(O)c(CN3CCOCC3)c12` gave Pyk2 oligo antag -1.3, hDAT+cocaine 1, CD11b adhes enh 1, CD11b adhes inh 11, FAK blocker 2, D1 allo mod 18*, D1 mod confirm 20688* and Isoprot counter active.
For CCCCCSc1nc2c(cnn2-c2ccccc2)c(=O)[nH]1 the results were Pyk2 oligo antag -0.66, hDAT+cocaine -0.48, CD11b adhes enh -4, CD11b adhes inh -10, FAK blocker 2, D1 allo mod 2.9*, D1 mod confirm 13144*, D1 no dopamine 1508 and Isoprot counter inactive.
For CCc1ccccc1NC(=O)CSc1nc2n[nH]c(C)c2c(=N)n1-c1ccc(OC)cc1 the results were Pyk2 oligo antag -1.7, hDAT+cocaine -0.46 and D1 allo mod 3.5.
Screening O=C(OCCCCN1C(=O)c2ccccc2C1=O)c1ccc(S(=O)(=O)N2CCCC2)cc1 returned Pyk2 oligo antag 1.2, hDAT+cocaine 0.021, CD11b adhes enh -2, CD11b adhes inh -4 and D1 allo mod -0.12.
`Cc1ccc2cc(CN(CC3CCCO3)S(=O)(=O)c3c(C)ccc4nsnc34)c(=O)[nH]c2c1` (configuration not stated) gave Pyk2 oligo antag -2.2, hDAT+cocaine -0.17, CD11b adhes enh 0, CD11b adhes inh -8, FAK blocker 3 and D1 allo mod -0.06.
For CCOC(=O)Cc1[nH]nc2c1C(c1cccc(OC)c1OC)C(C#N)=C(N)O2 (configuration not stated) the results were Pyk2 oligo antag 0.57, hDAT+cocaine 1.2, CD11b adhes enh 8, CD11b adhes inh -4, D1 allo mod 6.3*, D1 mod confirm 7976*, D1 no dopamine 1640 and Isoprot counter inactive.
Screening Cc1cccc(CSC2=NCCN2C(=O)c2ccco2)c1 returned hDAT+cocaine 1.4, CD11b adhes enh -2, CD11b adhes inh -12, FAK blocker 1, D1 allo mod 3.8*, D1 mod confirm 9944*, D1 no dopamine 1728 and Isoprot counter inactive.
Screening COc1ccc(Cn2nnc3c(=O)[nH]c(C4CCCN(C(=O)c5ccccc5)C4)nc32)cc1 (configuration not stated) returned hDAT+cocaine 2.2, D1 allo mod 4.3*, D1 mod confirm 10456*, D1 no dopamine 1612 and Isoprot counter inactive.
Screening CC(C)Sc1nc2c(c(=O)n1-c1ccc(F)cc1)SCC2 returned Pyk2 oligo antag -0.39, hDAT+cocaine -0.062, CD11b adhes enh 7, CD11b adhes inh -47, FAK blocker -3, D1 allo mod 11*, D1 mod confirm 23632*, D1 no dopamine 1816 and Isoprot counter active.
Screening Cc1cccc(-c2nnc3n2N=C(c2ccccc2)CS3)c1 returned Pyk2 oligo antag -1.7, hDAT+cocaine 0.44, CD11b adhes enh 0, CD11b adhes inh -7, FAK blocker 0, D1 allo mod 16*, D1 mod confirm 3880, D1 no dopamine 1728 and Isoprot counter active.
`CCOC(=O)c1ccc(N2C(=O)C(O)=C(C(C)=O)C2c2ccc(O)c(OC)c2)cc1` (configuration not stated) gave Pyk2 oligo antag 1.3, hDAT+cocaine 0.18, CD11b adhes enh -2, CD11b adhes inh -23, D1 allo mod 2.5*, D1 mod confirm 5200, D1 no dopamine 1280 and Isoprot counter inactive.
